A short description of assay [1]: CCTE_Harrill_HTTr_Apoptosis_MCF7: CCTE's 6-hour Apoptosis Assessment for the High-Throughput Transcriptomics (HTTr) Platform, in MCF-7 cells cultured in DMEM + 10% fetal bovine serum, Harrill Lab (AID 2284011). In outline:
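High-content imaging of CellEvent Caspase 3/7 Green signal follows a six-hour exposure, with eight concentrations per chemical. MCF-7 cells grown in DMEM plus 10% fetal bovine serum; activity fitted in both directions against DMSO.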

Assay [2] in a line: CCTE_Shafer_MEA_acute_burst_number: CCTE's Neural Acute Assay for Single-Electrode Bursts, Shafer Lab (AID 2284013). In outline: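 Burst totals were derived with adaptive spike detection (8x rms threshold) on filtered signals from rat cortical cultures; change relative to pre-treatment baseline after 40-min compound exposure (0.03-40 uM) was fitted in the negative direction against DMSO.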

Assay [3] is described as follows: CCTE_Shafer_MEA_acute_per_burst_spike_number_mean: CCTE's Neural Acute Assay for Average Number of Spikes Per Burst, Shafer Lab (AID 2284015).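 Also: hits are decreases in mean spikes per burst versus baseline.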 In outline: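 Percent change in mean spikes per single-electrode burst is compared between a 40 min baseline and a 40 min recording with compound (0.03-40 uM). Cultures were rat cortical neurons on MEA plates at DIV 13 or 15, recorded at 37 C, with DMSO as the negative control.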

A short description of assay [4]: CCTE_Shafer_MEA_acute_burst_percentage_mean: CCTE's Neural Acute Assay for Percentage of Spikes in a Burst, Shafer Lab (AID 2284017).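 Also: curve fitted for loss of signal so potency reflects decreased burst percentage.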 The gist of the method:
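Well-level mean burst percentage from a 40-min recording after compound (0.03-40 uM) expressed as percent change from a 40-min baseline at 37C. Cultures: primary rat cortical neurons on MEA, dosed on DIV 13 or 15; fitted downward relative to DMSO.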

The nature of assay [5]: CCTE_Shafer_MEA_acute_burst_percentage_std: CCTE's Neural Acute Assay for Standard Deviation of Burst Percentage, Shafer Lab (AID 2284018).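 Also: fitted in the negative direction so actives lower burst percentage SD.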 The gist of the method:
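Primary rat cortical neurons on 16-electrode MEA wells were recorded 40 min at baseline (DIV 13 or 15), then 40 min after compound (0.03-40 uM), at 37 C. Well value is SD across electrodes of spikes-in-bursts/total spikes; endpoint is percent change, DMSO-referenced.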

A short description of assay [6]: CCTE_Shafer_MEA_acute_per_network_burst_spike_number_mean: CCTE's Neural Acute Assay for Average Number of Spikes in a Network Burst, Shafer Lab (AID 2284019). In outline:
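Acute exposure of rat primary cortical networks (DIV 13/15) on MEAs; adaptive spike detection at 8x rms noise, 37 C. Percent change in spikes per network burst after 40 min with compound (0.03-40 uM), negative direction vs DMSO.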

Assay [7] can be described thus: CCTE_Shafer_MEA_acute_per_network_burst_spike_number_std: CCTE's Neural Acute Assay for Standard Deviation of Number of Spikes in a Network Burst, Shafer Lab (AID 2284020).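 Also: fitted for decrease in spike-number SD versus DMSO so actives lower it.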 The gist of the method:
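Acute MEA exposure, rat cortical neurons, 0.03-40 uM. Per-well % change versus own baseline; DMSO as negative control.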

Assay [8] is described as follows: CCTE_Shafer_MEA_acute_per_network_burst_electrodes_number_mean: CCTE's Neural Acute Assay for Mean Number of Electrodes in a Network Burst, Shafer Lab (AID 2284021).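 Also: curves fitted for decreases only so hits reduce electrodes per burst.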 The gist of the method: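 Percent change from baseline was computed as mean electrode count per network burst, comparing 40 min recordings before and during compound (0.03-40 uM) exposure. Cultures were rat cortical neurons at DIV 13 or 15, recorded on MEAs at 37 C with an adaptive 8x rms threshold.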

Assay [9] in a line: CCTE_Shafer_MEA_acute_network_burst_percentage: CCTE's Neural Acute Assay for Percentage of Network Bursts, Shafer Lab (AID 2284022).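 Also: curves fitted for loss so actives lower network burst percentage.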 The gist of the method: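 Network burst percentage (spikes in network bursts divided by total spikes) recorded at 37 C over 40 min baseline and 40 min after compound, 0.03-40 uM, in rat cortical cultures at DIV 13 or 15. Analysed as percent change from baseline versus DMSO.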

Assay [10] in a line: CCTE_Shafer_MEA_acute_cross_correlation_area: CCTE's Neural Acute Assay for Area of Cross Correlation, Shafer Lab (AID 2284024).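 Also: area under pooled inter-electrode spike cross-correlation near zero lag as percent change from own baseline; curves fitted for loss of cross-correlation area so actives lower synchrony.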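 As to outcome: rat primary cortical neuron networks on 48-well MEA at DIV 13 or 15 with 40 min exposure.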 In outline:
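Percent change in well-wide cross-correlation area (window around zero lag) between 40 min baseline and 40 min post-compound recordings, 37 C; rat cortical cultures on MEA at DIV 13 or 15, dosed 0.03-40 uM, wells needing >/= 10 active electrodes.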

Assay [11] in a line: CCTE_Shafer_MEA_acute_cross_correlation_HWHM: CCTE's Neural Acute Assay for Cross Correlation at Half Width at Half Maximum, Shafer Lab (AID 2284026).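 Also: percent change per well from pre-dose baseline in spike cross-correlogram half width; hits are a decrease in cross-correlogram half width relative to DMSO.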 In outline:
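Per-well percent change in cross-correlogram half width at half maximum, derived from 40-min recordings before and after compound (0.03-40 uM) at 37 C. Cultures were rat cortical neurons, DIV 13 or 15, with adaptive spike detection at 8x rms.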

A short description of assay [12]: CCTE_Shafer_MEA_acute_synchrony_index: CCTE's Neural Acute Assay for Synchrony, Shafer Lab (AID 2284027).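 Also: network synchrony index of spontaneous spiking in primary rat cortical neurons on MEAs; fitted for loss of signal so actives lower synchrony relative to DMSO.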 In outline:
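Plates equilibrated 20 min at 37 C, baseline recorded 40 min, compound (0.03-40 uM) added, then 40 min more recorded. Cells: primary rat cortical neurons, DIV 13 or 15. Per-well synchrony index change analysed in negative direction against DMSO.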

Assay [13] addresses Estrogen receptor (Homo sapiens) (UniProt P03372). The experiment in a line: CCTE_Deisenroth_AIME_96WELL_LUC_Active: CCTE's 96-well Estrogen Receptor Transactivation Assay with AIME metabolic competence (ERTA luciferase; metabolism positive), Deisenroth Lab (AID 2284023; active = hit-call score of the fitted dose curve at least 0.9, where 1 is the maximum). In outline: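 Metabolism-positive mode: induced rat hepatic S9 in alginate microspheres conditions test solutions (0.002 - 200 uM, 10 points) for 2 hours. VM7Luc4E2 ER luciferase reporter cells then exposed 24 h; positive-direction fit against 17beta-estradiol, n=4 typical.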

For assay [14] the target is unchanged. The experiment in a line: CCTE_Deisenroth_AIME_96WELL_LUC_Inactive: CCTE's 96-well Estrogen Receptor Transactivation Assay without AIME metabolic competence (ERTA luciferase; metabolism negative), Deisenroth Lab (AID 2284025; active = hit-call score of the fitted dose curve at least 0.9, where 1 is the maximum). The gist of the method: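 Metabolism-negative arm: chemicals (0.002–200 uM, 10 points) incubated 2 h with alginate-water microspheres, then medium moved onto VM7Luc4E2 cells for 24 h luciferase read-out. Positive direction vs 17beta-estradiol; n≥4 experiments.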

Assay [15] is described as follows: CCTE_Deisenroth_AIME_96WELL_CTox_Active: Cytotoxicity Assessment (CTOX) in CCTE's 96-well Estrogen Receptor Transactivation Assay with AIME metabolic competence (metabolism positive), Deisenroth Lab (AID 2284028; active = hit-call score of the fitted dose curve at least 0.9, where 1 is the maximum). In outline:
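Cytotoxicity in VM7Luc4E2 breast cells after 24 h exposure to medium from a 2 h metabolic pre-incubation with induced rat hepatic S9 in alginate microspheres; fluorescent live-cell protease readout, 10-point series 0.002–200 uM, n=4.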

A short description of assay [16]: CCTE_Shafer_MEA_dev_firing_rate_mean: CCTE's Neural Network Formation Assay for Mean Firing Rate, Shafer Lab (AID 2284031).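 As to AC50: curve fitted for loss of firing so AC50 reflects decreased mean firing rate.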 In outline:
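Steps: seed rat cortical cells (1.5 x 10^5/well) with laminin on PEI-coated MEA; dose day 0; record DIV 5/7/9/12, full media and compound exchange after DIV 5 and 9 recordings; compute well-mean firing rate AUC.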

The nature of assay [17]: CCTE_Shafer_MEA_dev_per_burst_spike_percent: CCTE's Neural Network Formation Assay for Percent of Spikes in a Burst, Shafer Lab (AID 2284032).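 As to AC50: fitted as a decrease in burst spike percentage below DMSO baseline.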 The gist of the method: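 Value is trapezoidal AUC over recordings on days 5, 7, 9 and 12 of the well-mean fraction of spikes falling in single-electrode bursts; rat cortical cultures exposed continuously from plating, treatment renewed DIV 5 and 9, fitted downward against DMSO.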

Assay [18] addresses Estrogen receptor (Homo sapiens) (UniProt P03372). Briefly: CCTE_Deisenroth_AIME_384WELL_LUC_Active: CCTE's 384-well Estrogen Receptor Transactivation Assay with AIME metabolic competence (ERTA luciferase; metabolism positive), Deisenroth Lab (AID 2284030; active = hit-call score of the fitted dose curve at least 0.9, where 1 is the maximum). In outline:
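VM7Luc4E2 breast cells were given, for 24 hours, medium pre-incubated for 2 hours with parent chemical (0.002-200 uM, 10 concentrations) and alginate-encapsulated phenobarbital/beta-naphthoflavone-induced rat hepatic S9. Luciferase gain of signal was fitted against 17beta-estradiol; n=4 or more.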

A short description of assay [19]: CCTE_Harrill_HTTr_CellCount_MCF7: CCTE's Cell Proliferation Assessment for the High-Throughput Transcriptomics (HTTr) Platform, Harrill Lab (AID 2284012; active = hit-call score of the fitted dose curve at least 0.9, where 1 is the maximum;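 also: cells exposed to compound for six hours; intended direction is loss of nuclei count meaning fewer cells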). In outline:
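Cell count served as viability reporter: loss of Hoechst-stained nuclei, counted by high content imaging, marks decreased growth or survival. Exposure was 6 h in MCF-7 cells across eight concentrations, with DMSO as baseline.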

Assay [20] is described as follows: CCTE_Deisenroth_AIME_96WELL_CTox_Inactive: Cytotoxicity Assessment (CTOX) in CCTE's 96-well Estrogen Receptor Transactivation Assay without AIME metabolic competence (metabolism negative), Deisenroth Lab (AID 2284029; active = hit-call score of the fitted dose curve at least 0.9, where 1 is the maximum). The gist of the method:
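Metabolism-negative mode: alginate-water lids without rat S9, 2 h pre-incubation of 10-point series (0.002 - 200 uM). Conditioned medium on VM7Luc4E2 cells 24 h; loss of fluorescent live-cell protease signal marks cytotoxicity.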

Each structure is given as a SMILES string. Several values for one entry are separate records, joined by “and”; a condition that tells them apart may be missing. Equal entries are not always repeated. Records with an inconclusive call do not appear. Some structures have more than one record in an assay (separate samples or runs), and their calls can disagree. Activity calls are given as the source filed them. The calls were made as follows, unless noted: active = hit-call score of the fitted dose curve at least 0.9, where 1 is the maximum; inactive = score below 0.9.

Sequence of Estrogen receptor (Homo sapiens) (P03372 whole entry, looked up): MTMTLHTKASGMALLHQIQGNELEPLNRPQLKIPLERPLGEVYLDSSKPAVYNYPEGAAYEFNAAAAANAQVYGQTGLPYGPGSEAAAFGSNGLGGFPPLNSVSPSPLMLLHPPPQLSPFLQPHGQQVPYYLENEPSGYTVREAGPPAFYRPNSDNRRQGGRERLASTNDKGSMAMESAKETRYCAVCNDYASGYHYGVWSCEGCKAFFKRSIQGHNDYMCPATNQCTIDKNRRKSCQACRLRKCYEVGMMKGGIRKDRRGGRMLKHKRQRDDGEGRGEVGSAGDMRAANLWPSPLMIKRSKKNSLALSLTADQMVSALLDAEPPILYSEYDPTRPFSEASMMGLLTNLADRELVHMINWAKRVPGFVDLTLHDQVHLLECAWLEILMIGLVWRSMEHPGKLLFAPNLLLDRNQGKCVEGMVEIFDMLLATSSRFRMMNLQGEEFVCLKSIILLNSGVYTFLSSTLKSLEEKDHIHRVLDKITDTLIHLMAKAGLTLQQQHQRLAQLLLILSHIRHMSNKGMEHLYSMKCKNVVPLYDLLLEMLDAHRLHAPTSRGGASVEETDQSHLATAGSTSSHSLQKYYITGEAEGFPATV

On to `CON(C)C(=O)Nc1ccc(Cl)c(Cl)c1`, for which the outcome in assay [1], in [2], in [3], in [6], in [7] and in assay [8] was inactive. Moreover, the call in assay [9] and in [10] was inactive. Also, the concentration at half-maximal activity (AC50) in assay [4] is 8.54 µM (active); in assay [5], 0.649 µM (active); in [11] it was 6.23 µM (active); in [12], 6.56 µM (active).

For `CCCCOC(=O)c1ccccc1C(=O)OCCCC`, the outcome in assay [1], in [13], in assay [15] and in assay [16] was inactive. The figures for the AC50 in assay [14] and in [17] were 34.1 µM (active) and 75.3 µM (active), respectively.

With `CCON=C(CC)C1=C(O)CC(c2c(C)cc(C)cc2C)CC1=O` (stereo unspecified), the result in assay [1] and in assay [18] was inactive.

In the case of `COc1cnc(OC)n2nc(NS(=O)(=O)c3c(OCC(F)F)cccc3C(F)(F)F)nc12`, the outcome in assay [1] and in [19] was inactive. Further, the AC50 in assay [18] was 21.2 µM (active).

Take `CCCCC(CC)COC(=O)c1ccccc1C(=O)OCC(CC)CCCC` (stereo unspecified): the outcome in [1], in assay [19], in assay [13], in [14], in [15] and in assay [20] was inactive. In addition, the call in assay [16] and in assay [17] was inactive. The concentration at half-maximal activity (AC50) in [16] was 2.98 µM (active) and 3.04 µM (active); in assay [17], 15 µM (active) and 9.27 µM (active).

Regarding `COC(=O)N(OC)c1ccccc1COc1ccn(-c2ccc(Cl)cc2)n1`, the result in assay [1], in assay [6], in [7], in [8], in assay [18] and in assay [16] was inactive. Further, the AC50 in assay [2] is 0.0942 µM (active); in [3], 2.16 µM (active); in [4], 0.976 µM (active); in assay [5], 0.0765 µM (active); in assay [9], 0.113 µM (active); in [10], 0.0374 µM (active). Also, the AC50 in [11] was 1.62 µM (active); in assay [12], 1.73 µM (active); in assay [16], 79.6 nM (active); in [17], 184 nM (active) and 27 nM (active).

Turning to `CCCCNC(=O)n1c(NC(=O)OC)nc2ccccc21`, the result in assay [1], in [19] and in assay [16] was inactive. For the same compound, the AC50 in assay [17] is 15 µM (active).

As to `O=C(O)COc1nc(Cl)c(Cl)cc1Cl`, the outcome in assay [1], in assay [19] and in [18] was inactive.

The values are drawn from PubChem BioAssay (EPA / NIEHS).
